{"source": "PubChem BioAssay", "data": [{"target": "Epidermal growth factor receptor (Homo sapiens) (UniProt P00533)", "sequence (P00533 whole entry, looked up)": "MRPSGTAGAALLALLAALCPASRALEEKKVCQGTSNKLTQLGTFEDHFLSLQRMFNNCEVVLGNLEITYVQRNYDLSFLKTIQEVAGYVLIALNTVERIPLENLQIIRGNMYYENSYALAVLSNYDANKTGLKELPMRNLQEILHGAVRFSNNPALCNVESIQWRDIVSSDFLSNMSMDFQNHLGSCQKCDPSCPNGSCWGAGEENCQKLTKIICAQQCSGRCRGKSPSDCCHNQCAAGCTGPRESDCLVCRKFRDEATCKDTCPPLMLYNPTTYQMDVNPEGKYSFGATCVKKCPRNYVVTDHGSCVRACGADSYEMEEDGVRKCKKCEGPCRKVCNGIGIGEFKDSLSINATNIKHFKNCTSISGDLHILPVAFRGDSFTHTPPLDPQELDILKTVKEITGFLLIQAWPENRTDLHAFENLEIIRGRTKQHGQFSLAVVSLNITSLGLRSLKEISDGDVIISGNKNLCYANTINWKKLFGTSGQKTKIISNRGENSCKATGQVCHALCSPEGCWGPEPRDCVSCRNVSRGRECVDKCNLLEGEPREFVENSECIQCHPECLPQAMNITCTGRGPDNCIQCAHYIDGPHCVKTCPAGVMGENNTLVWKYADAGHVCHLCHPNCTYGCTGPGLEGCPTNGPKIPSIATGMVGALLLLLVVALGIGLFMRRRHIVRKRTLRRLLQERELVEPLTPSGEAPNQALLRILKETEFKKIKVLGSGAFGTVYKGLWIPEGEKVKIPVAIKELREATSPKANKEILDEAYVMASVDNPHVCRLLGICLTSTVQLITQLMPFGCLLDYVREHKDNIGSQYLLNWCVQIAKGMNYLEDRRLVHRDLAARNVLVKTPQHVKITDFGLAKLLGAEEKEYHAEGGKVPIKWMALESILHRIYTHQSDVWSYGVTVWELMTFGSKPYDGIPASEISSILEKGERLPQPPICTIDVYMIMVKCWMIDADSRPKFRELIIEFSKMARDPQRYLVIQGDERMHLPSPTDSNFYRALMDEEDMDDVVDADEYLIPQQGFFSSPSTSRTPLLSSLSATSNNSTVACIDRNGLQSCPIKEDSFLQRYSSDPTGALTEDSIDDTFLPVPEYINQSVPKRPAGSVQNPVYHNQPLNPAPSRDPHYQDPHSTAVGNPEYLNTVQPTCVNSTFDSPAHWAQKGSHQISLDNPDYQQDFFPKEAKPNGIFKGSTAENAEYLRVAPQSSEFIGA", "assay": "compounds binding epidermal growth factor receptor – biochemical, small-molecule microarray, 635 nm fluorescence, primary screen (AID 1104);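 also: score merges 667 nm emission intensity with spot signal to noise over triplicate slides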", "details": "EGFR binding, higher = more signal", "values": [{"smiles": "CC(C)(C)OC(=O)CC[C@]1(C(=O)NCCN2CCOCC2)N=C(c2ccc(OCCCO)cc2)O[C@H]1c1ccccc1", "composite z-score": -0.174}, {"smiles": "C=CC[C@@]12N=C(c3ccc(OCCCO)cc3)O[C@@H]1c1ccccc1N(CCS(=O)(=O)c1ccccc1)C2=O", "composite z-score": 0.272}, {"smiles": "CCOC(=O)C[C@H]1[C@H](OC(=O)c2ccccc2-c2ccccc2)[C@@H](NC(=O)CC(C)C)c2cc(OCCCO)ccc2N1C(=O)c1ccc2ccccc2n1", "composite z-score": 0.159}, {"smiles": "COc1ccc(C(O)C2C=CC3C(=O)N(c4ccccc4)C(=O)C3N2Nc2ccccc2)cc1OCc1ccccc1", "note": "(stereo not given)", "composite z-score": -0.0831}, {"smiles": "NCCCCCNC(=O)[C@@H]1C[C@@H]2C(=O)N[C@@H](CCCCN)C(=O)N2[C@@H]1c1cccc(OCCO)c1", "composite z-score": -0.0511}, {"smiles": "CCCCC(CC)C(O)C1C=CC2C(=O)N(c3ccccc3)C(=O)C2N1Nc1ccc([N+](=O)[O-])cc1", "note": "(stereo not given)", "composite z-score": 0.444}, {"smiles": "CC(C)(C)OC(=O)CC[C@]1(C(=O)O)N=C(c2ccc(OCCCO)cc2)O[C@H]1c1ccccc1CN=[N+]=[N-]", "composite z-score": -0.554}, {"smiles": "C=C(/C(=C/C[C@@H](OC(=O)c1ccncc1)c1ccccc1OCCO)c1cc(C(=O)OC)ccc1OC)C(C)C", "composite z-score": 0.228}, {"smiles": "O=C1O[C@@H](c2ccccc2)[C@@H](c2ccccc2)N2[C@@H](c3ccccc3OCCO)[C@]3(C(=O)Nc4ccccc43)[C@@H](C(=O)NC[C@H](O)c3ccccc3)[C@H]12", "composite z-score": -0.528}, {"smiles": "COCCOC(=O)N1C(=O)[C@@]2(c3cc(C#CC4(O)CCCCCC4)ccc31)[C@H](c1ccccc1OCCO)N1[C@H](c3ccccc3)[C@H](c3ccccc3)OC(=O)[C@H]1[C@@H]2C(N)=O", "composite z-score": 0.442}, {"smiles": "O=c1cccc(-c2cccc(Cl)c2)o1", "composite z-score": 0.167}, {"smiles": "COCCOC(=O)N1C(=O)[C@@]2(c3cc(C#CC4=CCCCC4)ccc31)[C@H](C(=O)N1CCN(c3ncccn3)CC1)[C@H]1C(=O)O[C@H](c3ccccc3)[C@H](c3ccccc3)N1[C@@H]2c1ccc(O)cc1", "composite z-score": 0.466}, {"smiles": "COCC(=C=CC[C@H](O)c1ccc(OCCO)cc1)C[C@H](O)COCc1ccccc1", "composite z-score": 0.291}, {"smiles": "C=C[C@@H](COC(C)=O)NS(=O)(=O)c1ccc(Br)cc1", "composite z-score": 0.118}, {"smiles": "O=C1C2C=CC(C(O)c3cc(C(F)(F)F)cc(C(F)(F)F)c3)N(Nc3ccc([N+](=O)[O-])cc3)C2C(=O)N1c1ccccc1", "note": "(stereo not given)", "composite z-score": 0.437}, {"smiles": "CC(=O)NCCCC[C@@H]1NC(=O)[C@@H]2C[C@H](C(=O)O)[C@H](c3ccc(O)cc3)N2C1=O", "composite z-score": -1.7}, {"smiles": "COCCOC(=O)N1C(=O)[C@@]2(c3cc(C#CC4=CCCCC4)ccc31)[C@H](c1ccc(O)cc1)N1[C@H](c3ccccc3)[C@H](c3ccccc3)OC(=O)[C@H]1[C@@H]2C(=O)Nc1nc2ccccc2s1", "composite z-score": 0.383}, {"smiles": "CC(C)CNC(=O)[C@@H]1c2ccccc2C(=O)N(Cc2cc(F)cc(C(F)(F)F)c2)[C@H]1c1ccc(CO)cc1", "composite z-score": -0.315}, {"smiles": "C=C(C(=O)CC[C@H](OC(C)=O)c1cccc(OCCO)c1)C(C)C", "composite z-score": -1.31}, {"smiles": "O=C1O[C@@H](c2ccccc2)[C@@H](c2ccccc2)N2[C@@H](c3ccc(O)cc3)[C@]3(C(=O)Nc4ccc(C#CCCO)cc43)[C@@H](C(=O)NC[C@H](O)c3ccccc3)[C@H]12", "composite z-score": -0.637}, {"smiles": "CCCN1C(=O)[C@]2(Cc3ccccc3)N=C(c3ccc(OCCCO)cc3)O[C@@H]2c2ccccc21", "composite z-score": 0.642}, {"smiles": "C[C@H]1C2=C3C(CC[C@H]4C(OCc5ccc(F)cc5C(F)(F)F)OC[C@](C)([C@@H]34)N(C(=O)OC(C)(C)C)C2)C2COC(=O)OCC21", "note": "(stereo not given in full)", "composite z-score": 0.0472}, {"smiles": "O=C1c2ccccc2[C@](Cc2ccccc2I)(C(=O)NCCN2CCOCC2)[C@H](c2ccc(CO)cc2)N1Cc1ccccc1", "composite z-score": 0.167}, {"smiles": "COC(=O)[C@@]1(Cc2ccc(OC)cc2)[C@H]2c3cc(C(=O)N(C)C)n(Cc4nc5ccccc5[nH]4)c3C[C@H]2CN1C(=O)c1ccccc1", "composite z-score": 0.0916}, {"smiles": "C[C@]1(C(=O)NC2CC2)c2ccccc2C(=O)N(Cc2ccc(OC(F)(F)F)cc2)[C@H]1c1ccc(CO)cc1", "composite z-score": -0.617}, {"smiles": "CN(C)CCCNC(=O)[C@@H]1c2ccccc2C(=O)N(CC23CC4CC(CC(C4)C2)C3)[C@H]1c1ccc(CO)cc1", "composite z-score": 0.425}, {"smiles": "CC1CC/C=C\\[C@H]2OC34C=CCN(C(C)C)C(=O)[C@H]3N(CCCCCO)C(=O)[C@@H]4C2C(=O)O1", "note": "(stereo not given in full)", "composite z-score": -1.4}, {"smiles": "C=CCOC(=O)[C@H]1[C@@H]2C(=O)O[C@@H](c3ccccc3)[C@@H](c3ccccc3)N2[C@@H](c2ccc(OCCOC(=O)[C@H]3C[C@H]4C(=O)N[C@@H](Cc5ccccc5)C(=O)N4[C@H]3c3cccc(OCCO)c3)cc2)[C@]12C(=O)Nc1ccc(I)cc12", "composite z-score": 0.536}, {"smiles": "CC(C)CN1C(=O)[C@@]2(c3ccc([N+](=O)[O-])cc3)CC(=O)N(CC34CC5CC(CC(C5)C3)C4)[C@@H]2c2ccc(CO)cc21", "composite z-score": -1.72}, {"smiles": "C=C(CCCC)/C(=C/C[C@@H](OC(C)=O)c1ccc(CO)o1)c1cc(C(=O)OC)ccc1OC", "composite z-score": 0.0789}, {"smiles": "COC(=O)C1(Cc2ccccc2)C=C2C(=C(C(C)C)C(=O)C2C)CN1", "note": "(stereo not given)", "composite z-score": -0.449}, {"smiles": "COc1ccc([Si](C)(C)[C@@H]2[C@@H](CCO)O[C@]3(C(=O)N(Cc4cccc(N5C(=O)c6cccc7cccc5c67)c4)c4ccccc43)[C@H]2C)cc1", "composite z-score": -0.491}, {"smiles": "C=CCC(OC(C)=O)[C@@H]1[C@@H](N(Cc2cc3ccccc3o2)C(=O)Cc2ccc(F)cc2)c2cc(OCCCO)ccc2N1C(=O)c1ccc2ccccc2n1", "note": "(stereo not given in full)", "composite z-score": 0.112}, {"smiles": "C=CCOC(=O)[C@@H]1[C@H]2C(=O)O[C@H](c3ccccc3)[C@H](c3ccccc3)N2[C@H](c2ccc(OCCOC(=O)[C@H]3C[C@H]4C(=O)N[C@@H](CCCC[N+](C)(C)C)C(=O)N4[C@H]3c3ccc(O)cc3)cc2)[C@@]12C(=O)Nc1ccc(I)cc12", "composite z-score": 1.18}, {"smiles": "[N-]=[N+]=Nc1ccccc1[C@@H]1OC(c2ccc(OCCCO)cc2)=N[C@]1(CCS(=O)(=O)c1ccccc1)C(=O)NCCN1CCOCC1", "composite z-score": 0.652}]}]}
